# NPR1 activator: GC-A (human) enzyme activation; 370,000 compounds, 0.14% hits; HEK293 GC-A cells, cGMP TR-FRET, EC30 ANP; 0% at EC30 ANP, 100% saturating ANP; activation, % at 10 µM; in the data active = activation above about 40%
# PLC-beta3 inh: blocks human PLC-beta3 enzyme activity. inhibition, % at 12.2 µM. Q01970. 370,000 compounds, 0.18% hits. Purified PLC-beta3, fluorogenic substrate, fluorescence;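 also: 0% = median of compound wells on plate and 100% = full blocker control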
# GC-B act: GC-B (human) receptor activation; P20594; HEK293-GC-B cells, CNP EC30, cGMP TR-FRET; 0% at EC30 CNP, 100% saturating CNP; activation, % at 10 µM; 370,000 compounds, 0.11% hits; AID 1920062;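 active = activation at 10 µM reaching about 35% in either raw or pattern-adjusted values, limit read from the data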
# Target sequence (P20594 whole entry, looked up): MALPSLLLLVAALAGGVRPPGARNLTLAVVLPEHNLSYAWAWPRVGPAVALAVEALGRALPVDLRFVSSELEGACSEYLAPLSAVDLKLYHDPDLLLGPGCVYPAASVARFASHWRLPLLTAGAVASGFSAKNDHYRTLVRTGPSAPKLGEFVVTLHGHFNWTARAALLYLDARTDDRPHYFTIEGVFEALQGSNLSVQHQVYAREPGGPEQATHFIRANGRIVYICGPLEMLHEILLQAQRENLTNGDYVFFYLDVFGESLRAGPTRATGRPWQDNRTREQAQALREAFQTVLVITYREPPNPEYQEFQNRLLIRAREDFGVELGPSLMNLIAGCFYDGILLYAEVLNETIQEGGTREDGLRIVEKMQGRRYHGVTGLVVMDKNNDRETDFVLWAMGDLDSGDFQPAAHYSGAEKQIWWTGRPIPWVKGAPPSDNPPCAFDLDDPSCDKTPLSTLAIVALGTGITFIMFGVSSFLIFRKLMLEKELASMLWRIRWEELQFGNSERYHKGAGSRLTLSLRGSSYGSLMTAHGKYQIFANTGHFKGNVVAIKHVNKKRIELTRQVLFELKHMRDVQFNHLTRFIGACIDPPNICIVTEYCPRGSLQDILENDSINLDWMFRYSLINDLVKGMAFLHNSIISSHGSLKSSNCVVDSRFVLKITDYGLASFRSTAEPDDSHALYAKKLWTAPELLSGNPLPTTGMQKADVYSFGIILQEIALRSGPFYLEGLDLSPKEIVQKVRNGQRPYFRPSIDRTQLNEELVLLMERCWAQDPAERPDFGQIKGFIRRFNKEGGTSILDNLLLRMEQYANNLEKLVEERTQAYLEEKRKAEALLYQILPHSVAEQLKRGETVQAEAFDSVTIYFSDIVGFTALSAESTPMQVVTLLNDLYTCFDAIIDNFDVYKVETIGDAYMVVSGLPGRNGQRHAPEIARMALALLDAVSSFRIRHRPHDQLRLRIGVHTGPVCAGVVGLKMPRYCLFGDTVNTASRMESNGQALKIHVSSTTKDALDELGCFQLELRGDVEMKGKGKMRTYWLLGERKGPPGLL
# PLC-gamma1 inh: PLC-gamma1 (human) inhibition, primary screen. inhibition, % at 12.2 µM. purified PLC-gamma1, fluorogenic substrate, fluorescence. P19174. 370,000 compounds, 0.84% hits; in the data active = inhibition above about 9.5%
# PLCg1 ctr: inhibits human PLC-gamma1 in PLC-beta3 counter-screen | shares compounds with PLC-gamma1 inh | purified PLC-gamma1, fluorogenic substrate, fluorescence | inhibition, % at 12.3 µM | 3,300 compounds, 3.1% hits | AID 743258; in the data active = inhibition above about 9.5%
# PLCb3 confirm: human PLC-beta3 inhibition, confirmation; shares compounds with PLC-gamma1 inh; 3,300 compounds, 1% hits; inhibition, % at 12.3 µM; AID 743261; purified PLC-beta3, fluorogenic substrate fluorescence
# Numbers without * were called inactive; . = not tested or not shown. Compounds with a hit are over-represented: about 1.2% of the library has one in this group of screens. Rule as the data show it, unless noted: active = inhibition above about 11%; inactive = the rest.
SMILES,NPR1 activator,PLC-beta3 inh,GC-B act,PLC-gamma1 inh,PLCg1 ctr,PLCb3 confirm
COc1ccc(NC(=O)CN2CCC(C)CC2)cc1,0,9,0,12*,-6,-2
Cc1cc2c(c(=O)o1)[C@@]1(C(=O)N(C)c3ccccc31)C1=C(CCCC1=O)O2,4,-2,5,-1,.,.
O=C(NCCc1ccccc1)c1ccc2c(c1)OCCCO2,2,-1,4,0,.,.
COC(=O)c1cccc(NC(=O)CN2CCN(c3ccc(OC)cc3)CC2)c1,3,0,-5,13*,-4,-1
COc1cccc(S(=O)(=O)N(C)C[C@H]2OCc3cnnn3CCCC(=O)N([C@@H](C)CO)C[C@@H]2C)c1,6,11*,2,0,0,-6
CC1(NC(=O)c2cccc(S(=O)(=O)N3CCCc4ccccc43)c2)CCS(=O)(=O)C1 (stereo not drawn),0,-6,2,0,.,.
Clc1ccc(CSc2nnc(NC3=NCCCCC3)s2)cc1,0,11*,7,5,-3,2
Cc1cc(C(=O)NCc2cccs2)ccc1[N+](=O)[O-],-2,1,-1,1,.,.
C/C(CC(=O)Nc1ccccc1C)=N\NC(=O)Cc1csc(N)n1,.,5,.,9.9*,-6,-2
Clc1cccc(CNCC2CCCO2)c1Cl (stereo not drawn),1,-3,1,3,.,.
O=C1CN(S(=O)(=O)c2ccccc2)CCN1S(=O)(=O)c1ccccc1,3,3,1,3,.,.
O=C(c1cccc(S(=O)(=O)N2CCCCC2)c1)N1CCc2ccccc21,3,8,5,15*,-4,-2
CC(=O)NC12CC3CC(C1)CC(C(=O)N1CCN(S(=O)(=O)c4ccc([N+](=O)[O-])cc4)CC1)(C3)C2,-3,-5,1,0,.,.
O=C(NCc1cccs1)c1ccc([N+](=O)[O-])cc1,-2,12*,-1,10.0*,-9,-6
CCCCOCCCNC(=O)c1ccc(OCC)cc1,1,2,0,10*,-4,-2
COc1ccc(CC(=O)NCCCc2ccccc2)cc1OC,-1,-4,-1,2,.,.
O=C(Nc1ccc(Br)cc1)C1CCCN1S(=O)(=O)c1cccs1 (stereo not drawn),-1,2,-4,9.8*,-6,-4
CCOC(=O)c1cccc(S(=O)(=O)N2CCCC2)c1,1,9,-6,10*,-8,-1
COc1cc(CCC(=O)OCC(=O)Nc2ccc(C)cc2Br)cc(OC)c1OC,-2,-2,1,-1,.,.
COC(=O)c1ccc(NC(=O)CN2CCN(c3ccccc3)CC2)cc1,-8,-7,5,12*,-8,-7
O=C1CCCN1S(=O)(=O)c1ccccc1,-2,1,1,-1,.,.
O=C(Nc1ccc(N2CCOCC2)cc1)c1cc(-n2cnnc2)ccc1Cl,2,-5,3,-3,.,.
CC(=O)OC1CCC2(C)C(=CCC3C2CCC2(C)C3CC3OC4(CCC(C)CN4)C(C)C32)C1 (stereo not drawn),5,8,3,11*,-2,-1
CC(C)CCSc1nc(N)c(C#N)cc1C#N,7,-55,0,-48,.,.
COc1ccc(C2=C(Nc3ccc(F)cc3)c3ccccc3C2=O)cc1,3,0,2,-2,.,.
SMILES,NPR1 activator,PLC-beta3 inh,GC-B act,PLC-gamma1 inh,PLCg1 ctr,PLCb3 confirm
CNC[C@@H](Cc1ccccc1)NC[C@@H](CC1CCCCC1)NCCCc1ccccc1,-7,6,-17,13*,1,1
Oc1[nH]c2ccccc2c1C1=NCCCC1,-3,1,1,5,.,.
CC1(C)CC(NC(=O)c2ccncc2)CC(C)(C)N1O,1,1,6,11*,-9,-5
CCOC(=O)C(NC(=O)c1ccccc1)(N1CCOCC1)C(F)(F)F (stereo not drawn),-1,4,1,10*,-3,-3
CCc1nnc(NC(=O)CSc2nnc(Cc3ccccc3)n2Cc2ccccc2)s1,-2,1,0,3,.,.
CC1CCCCC1NC(=S)NC(=O)c1ccccc1Cl (stereo not drawn),0,-3,-1,11*,-4,-4

# Screening results as filed in PubChem BioAssay.
